{
  "source": "ChEMBL document CHEMBL4296183",
  "about": "“CO-ADD screening of NIH NCI Natural Product Set III” (2020)",
  "data": [
    {"system": "Acinetobacter baumannii", "test": "Antibacterial activity against Acinetobacter baumannii ATCC 19606 (CO-ADD:GN_034); MIC in CAMBH media using NBS plates, by Resazurin F(560/590)", "type": "functional", "settings": "Concentration 20 uM, ASSAY_TEST Inhibition of Bacterial Growth, detection method Resazurin, Fluorescence (ex560/em590), MEDIA CAMHB, plate type 384well, CORNING #3640, time 18 hr", "units": {"Inhibition": "%"}, "values": [
      {"smiles": "CC(=O)O.COc1ccc2c(=O)oc3c(OC)cc(CCN(C)C)c4c(=O)oc1c2c34", "Inhibition": -7.25},
      {"smiles": "CC1=C2[C@H]3OC(=O)[C@@H](C)[C@@H]3CC[C@@]2(C)C=C/C1=N\\O", "Inhibition": -5.16},
      {"smiles": "COC1/C=C\\C=C(/C)C(=O)NC2=CC(=O)C(N)=C(CC(C)CC(OC)C(O)C(C)/C=C(\\C)C1OC(N)=O)C2=O", "note": "(stereo not given)", "Inhibition": -32.33},
      {"smiles": "COc1cc([C@@H]2c3cc4c(cc3[C@@H](OC3OC5CO[C@@H](c6cccs6)OC5C(O)C3O)[C@H]3COC(=O)[C@H]23)OCO4)cc(OC)c1O", "note": "(stereo not given in full)", "Inhibition": -1.54},
      {"smiles": "O=c1oc2c(O)c(O)cc3c(=O)oc4c(O)c(O)cc1c4c23", "note": "[ELLAGIC ACID]", "Inhibition": -6.11},
      {"smiles": "O=C1c2cc(O)c(O)cc2O[C@H](c2ccc(O)c(O)c2)[C@H]1O", "Inhibition": -11.64},
      {"smiles": "COC(=O)NC1C(C)OC(OC2C/C=C(/C)C3C=CC4C(OC5CC(OC6CCC(OC7CC(O)C(OC8CCC(O)C(C)O8)C(C)O7)C(C)O6)C(OC(C)=O)C(C)O5)C(C)CC(C)C4C3(C)/C(O)=C3/C(=O)OC4(CC(C=O)=CC(O)C4/C=C\\2C)C3=O)CC1(C)[N+](=O)[O-]", "note": "(stereo not given)", "Inhibition": -13.61},
      {"smiles": "COc1ccc(C2CC(=O)c3c(O)cc(OC4OC(CO)C(O)C(O)C4OC4OC(C)C(O)C(O)C4O)cc3O2)cc1O", "note": "(stereo not given)", "Inhibition": -4.03},
      {"smiles": "CCC1NC(=O)C(NC(=O)c2ncccc2O)C(C)OC(=O)C(c2ccccc2)NC(=O)C2CC(=O)CCN2C(=O)C(Cc2ccccc2)N(C)C(=O)C2CCCN2C1=O", "note": "(stereo not given)", "Inhibition": -3.49},
      {"smiles": "CC1(C)CCCC2(C)C3=C(CCC12)C(=O)OC3", "note": "(stereo not given)", "Inhibition": -0.35},
      {"smiles": "CN1CCc2cc3c(cc2C(=O)Cc2ccc4c(c2C1)OCO4)OCO3.Cl", "note": "[PROTOPINE HYDROCHLORIDE]", "Inhibition": -4.7},
      {"smiles": "CCCCCc1cc(O)cc2c1Oc1cc(O)cc(C(=O)CCCC)c1C(=O)O2", "Inhibition": -18.85},
      {"smiles": "Cc1cc2nc3[nH]c(=O)[nH]c(=O)c3nc2cc1C", "note": "[LUMICHROME]", "Inhibition": -0.84},
      {"smiles": "CC(C)=CCc1c2c(c3occ(-c4ccc(O)c(O)c4)c(=O)c3c1O)C=CC(C)(C)O2", "note": "[POMIFERIN]", "Inhibition": 23.27},
      {"smiles": "COC(=O)[C@]1(C)CCC[C@]2(C)C3=CC(=O)[C@@]4(C(C)C)O[C@H]4[C@]3(O)CC[C@@H]12", "Inhibition": -9.2},
      {"smiles": "COc1ccc2c(c1OC)C(=O)O[C@@H]2[C@H]1c2c(cc3c(c2OC)OCO3)CCN1C", "note": "[NOSCAPINE]", "Inhibition": -5.12},
      {"smiles": "CCCCCCCCCCCCCCCC(=O)O[C@@H]1[C@@H](C)[C@@]2(O)[C@@H](C=C(CO)C[C@]3(O)C(=O)C(C)=C[C@@H]23)[C@H]2[C@]1(OC(C)=O)[C@]2(C)CO", "Inhibition": -9.19},
      {"smiles": "CC[C@]1(O)C[C@H]2CN(CCc3c([nH]c4ccccc34)[C@@](C(=O)OC)(c3cc4c(cc3OC)N(C=O)[C@H]3[C@@](O)(C(=O)OC)[C@H](OC(C)=O)[C@]5(CC)C=CCN6CC[C@]43[C@@H]65)C2)C1.O=S(=O)(O)O", "note": "[VINCRISTINE SULFATE]", "Inhibition": -6.71},
      {"smiles": "O=C(O)CCCCCCC[C@@H](O)[C@@H](O)CCCCCCO", "Inhibition": -9.87},
      {"smiles": "COC(=O)C1C(O)CCC2CN3CCc4c([nH]c5ccccc45)C3CC21", "note": "(stereo not given)", "Inhibition": -5.08},
      {"smiles": "C=C1C(=O)O[C@@H]2[C@H]3O[C@]3(C)CC/C=C(\\C)CC[C@@H]12", "Inhibition": 3.45},
      {"smiles": "CCCCCCCCCCCCCCCCCCOCC(O)CO", "note": "(stereo not given) [BATILOL]", "Inhibition": -8.86},
      {"smiles": "C=C1C(=O)OC2CC1C(O)C/C(C)=C/CC/C(C)=C/C(O)CC2C", "note": "(stereo not given)", "Inhibition": -8.51},
      {"smiles": "CC(C)=CC(=O)OC1C2C(C)C(=O)OC2C(O)C(C)C2C=CC(=O)C21C", "note": "(stereo not given)", "Inhibition": -2.16},
      {"smiles": "CC(=O)CCCCn1c(=O)c2c(ncn2C)n(C)c1=O", "note": "[PENTOXIFYLLINE]", "Inhibition": 0.79}
    ]},
    {"system": "Escherichia coli", "test": "Antibacterial activity against Escherichia coli ATCC 25922 (CO-ADD:GN_001); MIC in CAMBH media using NBS plates, by Resazurin F(560/590)", "type": "functional", "settings": "Concentration 20 uM, ASSAY_TEST Inhibition of Bacterial Growth, detection method Resazurin, Fluorescence (ex560/em590), MEDIA CAMHB, plate type 384well, CORNING #3640, time 18 hr", "units": {"Inhibition": "%"}, "values": [
      {"smiles": "CC(=O)O.COc1ccc2c(=O)oc3c(OC)cc(CCN(C)C)c4c(=O)oc1c2c34", "Inhibition": 6.5},
      {"smiles": "CC1=C2[C@H]3OC(=O)[C@@H](C)[C@@H]3CC[C@@]2(C)C=C/C1=N\\O", "Inhibition": 3.05},
      {"smiles": "COC1/C=C\\C=C(/C)C(=O)NC2=CC(=O)C(N)=C(CC(C)CC(OC)C(O)C(C)/C=C(\\C)C1OC(N)=O)C2=O", "note": "(stereo not given)", "Inhibition": -4.57},
      {"smiles": "COc1cc([C@@H]2c3cc4c(cc3[C@@H](OC3OC5CO[C@@H](c6cccs6)OC5C(O)C3O)[C@H]3COC(=O)[C@H]23)OCO4)cc(OC)c1O", "note": "(stereo not given in full)", "Inhibition": 1.68},
      {"smiles": "O=c1oc2c(O)c(O)cc3c(=O)oc4c(O)c(O)cc1c4c23", "note": "[ELLAGIC ACID]", "Inhibition": 7.74},
      {"smiles": "O=C1c2cc(O)c(O)cc2O[C@H](c2ccc(O)c(O)c2)[C@H]1O", "Inhibition": 7.15},
      {"smiles": "COC(=O)NC1C(C)OC(OC2C/C=C(/C)C3C=CC4C(OC5CC(OC6CCC(OC7CC(O)C(OC8CCC(O)C(C)O8)C(C)O7)C(C)O6)C(OC(C)=O)C(C)O5)C(C)CC(C)C4C3(C)/C(O)=C3/C(=O)OC4(CC(C=O)=CC(O)C4/C=C\\2C)C3=O)CC1(C)[N+](=O)[O-]", "note": "(stereo not given)", "Inhibition": 6.38},
      {"smiles": "COc1ccc(C2CC(=O)c3c(O)cc(OC4OC(CO)C(O)C(O)C4OC4OC(C)C(O)C(O)C4O)cc3O2)cc1O", "note": "(stereo not given)", "Inhibition": 5.81},
      {"smiles": "CCC1NC(=O)C(NC(=O)c2ncccc2O)C(C)OC(=O)C(c2ccccc2)NC(=O)C2CC(=O)CCN2C(=O)C(Cc2ccccc2)N(C)C(=O)C2CCCN2C1=O", "note": "(stereo not given)", "Inhibition": 1.18},
      {"smiles": "CC1(C)CCCC2(C)C3=C(CCC12)C(=O)OC3", "note": "(stereo not given)", "Inhibition": 1.76},
      {"smiles": "CN1CCc2cc3c(cc2C(=O)Cc2ccc4c(c2C1)OCO4)OCO3.Cl", "note": "[PROTOPINE HYDROCHLORIDE]", "Inhibition": 3},
      {"smiles": "CCCCCc1cc(O)cc2c1Oc1cc(O)cc(C(=O)CCCC)c1C(=O)O2", "Inhibition": 9.72},
      {"smiles": "Cc1cc2nc3[nH]c(=O)[nH]c(=O)c3nc2cc1C", "note": "[LUMICHROME]", "Inhibition": 3.58},
      {"smiles": "CC(C)=CCc1c2c(c3occ(-c4ccc(O)c(O)c4)c(=O)c3c1O)C=CC(C)(C)O2", "note": "[POMIFERIN]", "Inhibition": 0.91},
      {"smiles": "COC(=O)[C@]1(C)CCC[C@]2(C)C3=CC(=O)[C@@]4(C(C)C)O[C@H]4[C@]3(O)CC[C@@H]12", "Inhibition": 10.18},
      {"smiles": "COc1ccc2c(c1OC)C(=O)O[C@@H]2[C@H]1c2c(cc3c(c2OC)OCO3)CCN1C", "note": "[NOSCAPINE]", "Inhibition": 1.19},
      {"smiles": "CCCCCCCCCCCCCCCC(=O)O[C@@H]1[C@@H](C)[C@@]2(O)[C@@H](C=C(CO)C[C@]3(O)C(=O)C(C)=C[C@@H]23)[C@H]2[C@]1(OC(C)=O)[C@]2(C)CO", "Inhibition": 2.92},
      {"smiles": "CC[C@]1(O)C[C@H]2CN(CCc3c([nH]c4ccccc34)[C@@](C(=O)OC)(c3cc4c(cc3OC)N(C=O)[C@H]3[C@@](O)(C(=O)OC)[C@H](OC(C)=O)[C@]5(CC)C=CCN6CC[C@]43[C@@H]65)C2)C1.O=S(=O)(O)O", "note": "[VINCRISTINE SULFATE]", "Inhibition": 2.79},
      {"smiles": "O=C(O)CCCCCCC[C@@H](O)[C@@H](O)CCCCCCO", "Inhibition": 9.65},
      {"smiles": "COC(=O)C1C(O)CCC2CN3CCc4c([nH]c5ccccc45)C3CC21", "note": "(stereo not given)", "Inhibition": 5.27},
      {"smiles": "C=C1C(=O)O[C@@H]2[C@H]3O[C@]3(C)CC/C=C(\\C)CC[C@@H]12", "Inhibition": 5.09},
      {"smiles": "CCCCCCCCCCCCCCCCCCOCC(O)CO", "note": "(stereo not given) [BATILOL]", "Inhibition": 0.06},
      {"smiles": "C=C1C(=O)OC2CC1C(O)C/C(C)=C/CC/C(C)=C/C(O)CC2C", "note": "(stereo not given)", "Inhibition": 8},
      {"smiles": "CC(C)=CC(=O)OC1C2C(C)C(=O)OC2C(O)C(C)C2C=CC(=O)C21C", "note": "(stereo not given)", "Inhibition": -1.23},
      {"smiles": "CC(=O)CCCCn1c(=O)c2c(ncn2C)n(C)c1=O", "note": "[PENTOXIFYLLINE]", "Inhibition": 9.18}
    ]}
  ]
}
